# PAFAH1B2 FP inh: PAFAH1B2 (human) inhibition | P68402 | recombinant PAFAH1B2, FP-rhodamine activity probe, fluorescence polarization | AID 492953 | inhibition, % at 3.39 µM | 340,000 tested, 1.2% active;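 active = inhibition above the mean of all tested compounds plus 3 SD, cut at about 24% in these data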
# Target sequence (P68402 whole entry, looked up): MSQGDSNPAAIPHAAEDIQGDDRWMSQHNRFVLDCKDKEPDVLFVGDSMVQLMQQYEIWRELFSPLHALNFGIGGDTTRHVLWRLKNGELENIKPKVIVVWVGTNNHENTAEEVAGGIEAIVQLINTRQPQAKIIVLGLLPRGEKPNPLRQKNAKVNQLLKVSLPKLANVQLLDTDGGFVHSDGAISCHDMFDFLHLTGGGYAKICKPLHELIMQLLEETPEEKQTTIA
# PAFAH1B3 FP inh: blocks human PAF acetylhydrolase 1B catalytic subunit 3 | Q15102 | recombinant PAFAH1B3, FP-rhodamine probe, fluorescence polarization | inhibition, % at 3.39 µM | 340,000 tested, 0.28% active;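 active = inhibition above the screen-wide average of all tested compounds plus 3 SD, cut at about 25% in these data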
# Fam108B counter: Fam108B inhibition, counter-screen for RBBP9 inhibitors. recombinant Fam108B, FP-Rh probe fluorescence polarization. inhibition, % at 9.51 µM. 300,000 tested, 0.33% active;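 active = inhibition above the screen mean inhibition plus 3 SD, computed separately per campaign, cut at about 18% in these data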;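 note: inhibitors lower polarization as less probe binds the enzyme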
# pPAFAH inh: inhibitors of human plasma PAF acetylhydrolase (pPAFAH); Q13093; recombinant pPAFAH, FP-rhodamine probe fluorescence polarization; inhibition, % at 3.39 µM; 330,000 tested, 1.5% active;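 active = inhibition above the mean inhibition across the screen plus 3 SD, cut at about 25% in these data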;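 note: inhibitors block binding of the rhodamine activity-based probe so polarization drops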
# PME-1 primary: PME-1 (human) inhibition | 320,000 tested, 0.53% active | inhibition, % at 5.9 µM | AID 2130 | recombinant PME-1, FP-Rh probe fluorescence polarization | Q9Y570;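 active = inhibition above the campaign mean of all compounds plus 3 SD, cut at about 26% in these data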;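 note: competitive labeling of PME-1 active site by serine hydrolase directed probe; inhibitors block probe labeling so polarization falls and inhibition rises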
# Target sequence (Q9Y570 whole entry, looked up): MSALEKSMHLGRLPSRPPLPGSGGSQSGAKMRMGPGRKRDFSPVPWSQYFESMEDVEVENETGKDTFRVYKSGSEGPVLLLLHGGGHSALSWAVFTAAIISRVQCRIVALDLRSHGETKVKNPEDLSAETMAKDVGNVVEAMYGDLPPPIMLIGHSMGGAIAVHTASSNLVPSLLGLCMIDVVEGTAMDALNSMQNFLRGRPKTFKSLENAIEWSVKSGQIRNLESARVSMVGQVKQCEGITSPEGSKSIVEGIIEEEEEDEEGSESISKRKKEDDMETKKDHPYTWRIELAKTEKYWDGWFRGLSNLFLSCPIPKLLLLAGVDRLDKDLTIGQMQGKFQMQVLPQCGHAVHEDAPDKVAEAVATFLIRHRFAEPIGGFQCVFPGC
# PAFAH2 inh: PAFAH2 (human) inhibition; Q99487; recombinant PAFAH2, FP-rhodamine activity probe, fluorescence polarization; inhibition, % at 3.39 µM; 340,000 tested, 0.99% active; AID 492956;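 active = inhibition above the mean over all tested compounds plus 3 SD, cut at about 30% in these data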;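 note: inhibitors block probe labeling of enzyme so polarization drops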
# PAFAH2 FP conf: confirmation of human PAFAH2 inhibitors; recombinant PAFAH2, FP-rhodamine activity probe, fluorescence polarization; inhibition, % at 3.39 µM; shares compounds with PAFAH2 inh; 2,300 tested, 65% active;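 active = mean inhibition over three repeats above a set limit taken from the earlier primary screen, cut at about 30% in these data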;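 note: inhibitor blocks binding of rhodamine activity probe so polarization falls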
# Numbers stand for hits; n = inactive; x = not tested or not shown. This is a sample that favours compounds with a hit; in the whole collection about 2.9% have one here.
SMILES,PAFAH1B2 FP inh,PAFAH1B3 FP inh,Fam108B counter,pPAFAH inh,PME-1 primary,PAFAH2 inh,PAFAH2 FP conf
O=C(COc1ccccc1O)NCCN1CCOCC1,n,n,n,n,n,n,x
CN(Cc1cccs1)C(=O)Cc1csc(-c2ccccc2)n1,n,n,n,n,n,n,x
COc1ccccc1CNC(=O)C1CC2Cn3c(nc4cc(C)c(C)cc43)C2N1C (stereo not given),n,n,n,n,n,n,x
O=C(CSc1n[nH]c(=O)n1Cc1ccco1)c1ccc(F)cc1,x,x,n,n,n,x,x
O=C(CCc1nc2sc3c(c2c(=O)[nH]1)CCCC3)NCCOc1ccccc1,n,n,n,n,n,n,x
O=C(COC(=O)c1ccc(O)cc1)NC1CCCC1,n,n,n,n,n,77,73
CCOC(=O)c1ccccc1NC(=O)C1CCCO1 (stereo not given),n,n,n,n,n,42,n
CC(=O)c1c(C)[nH]c(C(=O)Nc2ccc(Cl)c(S(=O)(=O)N(C)C)c2)c1C,n,n,n,n,n,n,x
Cc1[nH]n(C(N)=S)c(=O)c1C(c1ccccc1)C(C#N)C#N (stereo not given),n,n,n,n,n,n,x
Cc1ccsc1C(=O)OCC(=O)Nc1ccc(Cl)cn1,n,n,x,n,x,78,48
Cc1ccc(OCCOC(=O)c2sc(=S)n(C)c2C)cc1,n,n,n,n,n,n,x
CCCNC(=S)N1CCN(CC)CC1,n,n,n,n,n,n,x
CC1CCCCC1NC(=O)COC(=O)/C=C/c1ccco1 (stereo not given),n,n,x,n,n,84,74
CC12CCC(C(=O)N(CSC(=S)N/N=C\c3ccccc3O)C1=O)C2(C)C (stereo not given),n,n,n,n,n,38,n
COc1cc(C(=O)OCC(=O)Nc2cc(C)on2)c([N+](=O)[O-])cc1OC,n,n,n,n,n,37,n
Cc1ccc(-c2cc(C(=O)OCC(=O)N(C)C3CCS(=O)(=O)C3)c3ccccc3n2)o1 (stereo not given),n,n,n,n,n,n,x
O=C(COC(=O)c1cccc(S(=O)(=O)N2CCCC2)c1)Nc1ccccc1C(F)(F)F,n,n,x,x,x,45,40
Cc1c(Cl)cnc(NC(=O)COC(=O)c2ccc3c(c2)OCO3)c1Cl,n,n,n,n,n,50.3,29.8
COc1ccc(C(=O)OCC(=O)NCc2ccccc2)c(OC)c1OC,n,n,n,n,n,57,56
CC12/C(=N/O)C3C4CC5C3/C(=N/O)C1C5C42 (stereo not given),n,n,n,n,n,n,x
CCOc1ccc2oc(C(=O)OCC(=O)NC3CCCC3)c(C)c2c1,n,n,x,n,n,55.4,31.6
Cc1cc(OCc2cc(C(=O)N3CCCCCC3)no2)cc(C)c1Cl,n,n,n,n,n,n,x
CCN(c1ccc(NC(=O)COC(=O)c2ccc(C)c(S(=O)(=O)N3CCOCC3)c2)cc1)C(C)C,n,n,n,n,n,39,n
CCOC(=O)c1c(C)[nH]c(C(=O)OCC(=O)c2ccccc2)c1C,n,n,n,n,n,n,x
COc1ccc(CC(=O)OCC(=O)NC2CC2)cc1,n,n,x,n,n,n,x
SMILES,PAFAH1B2 FP inh,PAFAH1B3 FP inh,Fam108B counter,pPAFAH inh,PME-1 primary,PAFAH2 inh,PAFAH2 FP conf
COc1ccc(/C=C/C(=O)OCC(=O)Nc2ncc(Cl)cc2Cl)cc1,n,n,x,n,x,37,43
N/C(CS(=O)(=O)c1ccccc1)=N\OC(=O)c1ccc(F)cc1,n,n,n,n,n,52,40
CCOc1ccc(CCNC(=O)COC(=O)c2ccc(OC)c(OC)c2OC)cc1OCC,n,n,n,n,n,n,x
COc1ccc(C(=O)Cn2c(N3CCCCC3)nc3c2c(=O)n(C)c(=O)n3C)cc1OC,n,n,x,x,x,n,x
C=CCn1c(SCc2nc3sc(C(=O)O)c(C)c3c(=O)[nH]2)nnc1-c1ccccc1,n,n,n,n,n,n,x
CCc1cc2c(cc3c(=O)n(CC(=O)N4CCN(C)CC4)ncn32)s1,n,n,n,n,n,n,x
O=C(COC(=O)CSc1ccc([N+](=O)[O-])cc1)NCCc1ccccc1,n,n,n,n,n,n,x
COc1ccc(/C=N/n2c(C)nc3c([nH]c4ccccc43)c2=O)cc1CN1CCCC(C)(C)C1,n,n,n,n,n,n,x
Cc1nc2ccc(C(=O)OCc3nnc(-c4ccccc4)o3)cc2nc1C,n,n,x,x,x,35,n
CC(C)c1nc2sc3c(SCC(N)=O)ncnc3c2c2c1CCC2,n,n,n,n,n,n,x
O=C(O)/C=C/C(=O)N1CCN(C(=O)/C=C/C(=O)O)CC1,n,n,n,n,n,n,x
CC1(C)CC(=O)C=C(N=CC2=C(O)CC(C)(C)CC2=O)C1,n,n,n,n,n,33,n
Cc1cc(C(=O)OCC(=O)Nc2cccc(S(=O)(=O)N3CCOCC3)c2)c(C)o1,n,n,n,n,n,36,n
CC(=O)Nc1ccc(SCC(=O)OCC(=O)NC(=O)NCCC(C)C)cc1,n,n,n,n,n,n,x
Cc1ccc(C(=O)OCC(=O)NC(=O)c2cccn2C)cc1,n,n,n,n,n,47,38
C=CCn1c(C)cc(C(=O)COC(=O)/C=C/c2cccc(OC)c2)c1C,n,n,n,n,n,55,46
CCCSC1=N/C(=C\c2ccc([N+](=O)[O-])o2)C(=O)S1,n,n,x,x,x,40,n
COc1ccccc1-n1c(C)c2c(OC)cccc(=O)c2c1C,n,n,n,n,n,39,55
O=C(COC(=O)/C=C/c1ccc(Br)o1)NC1CCCCC1,n,n,x,n,n,77,73
COc1ccc2oc(C(=O)OCC(=O)NC3CCCCC3)c(C)c2c1,n,n,n,n,n,63.7,57.1
Cc1ccc(S(=O)(=O)N2CCOCC2)cc1NC(=O)COC(=O)/C=C/c1ccco1,n,n,x,n,x,46,45
COc1cc2nc(-c3cccs3)oc(=O)c2cc1OC,n,n,n,n,n,41,n
COc1ccccc1NC(=O)COC(=O)/C=C/c1ccc(OC)c(OC)c1,n,n,x,n,x,37,n
COc1cc(C(=O)OCc2cccc(S(=O)(=O)N3CCOCC3)c2)ccc1OCC(C)C,n,n,x,n,n,n,x
Cc1ccc(NC(=O)COC(=O)c2cccc(N3C(=O)c4ccccc4C3=O)c2)cc1,n,n,n,n,n,38.1,n
Brc1ccccc1OCCCCn1cnc2ccccc21,n,n,n,n,n,35,n
Cc1cc(C)cc(NC(=O)Cn2nnc(C(=O)NCc3ccccc3Cl)c2N)c1,n,n,n,n,n,n,x
O=S(=O)(NCC(Nc1ccccc1)c1ccccc1)c1ccc(Cl)cc1 (stereo not given),n,n,n,n,n,n,x
